Data from PubChem BioAssay (Tox21).
Records with an inconclusive call do not appear. Active and inactive are the calls of the source. Unless noted, calls come from the whole dose curve; as a rule, active = well fitted curve in the direction sought with a large enough effect in the repeat runs; inconclusive = weak or mixed curves; inactive = no such curve, though single readings can be large; an effect the other way counts as inactive or inconclusive.

Legend:
[1] = qHTS assay to test for compound auto fluorescence at 535 nm (green) in HEK293 cells (AID 720680)
[2] = qHTS assay to test for compound auto fluorescence at 460 nm (blue) in HEK293 cell free culture (AID 720681)
How it was run: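 Test compounds were pinned into cell-free culture medium (DMEM with 10% FBS) and fluorescence was read directly at Ex/Em 405/460 nm. Signals were expressed as fluorescence equivalents of triamterene, with DMSO vehicle as control.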

[3] = qHTS assay to test for compound auto fluorescence at 535 nm (green) in HEK293 cell free culture (AID 720682)
How it was run: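 Steps: dispense DMEM/10% FBS into empty wells; pin in compound or DMSO; measure fluorescence at 485/535 nm. Values are fluorescein equivalents.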

[4] = qHTS assay to test for compound auto fluorescence at 590 nm (red) in HEK293 cell free culture (AID 720683)
How it was run: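 Tox21 10K library compounds were pinned into cell-free DMEM with 10% FBS and fluorescence was read at excitation 540 nm. Activity is expressed as Rose Bengal sodium equivalency.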

[5] = qHTS assay to test for compound auto fluorescence at 590 nm (red) in HepG2 cell free culture (AID 720684)
How it was run: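 Red fluorescence (540 nm excitation, 590 nm emission) was measured after compound transfer into cell-free MEM supplemented with 10% FBS. Values are equivalencies against Rose Bengal sodium.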

[6] = qHTS assay to test for compound auto fluorescence at 460 nm (blue) in HepG2 cell free culture (AID 720685)
How it was run: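 Compound (23 nL) or DMSO pinned into cell-free MEM with 10% FBS; blue fluorescence read at 405/460 nm excitation/emission, expressed as auto-fluorescence equivalency to triamterene.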

[7] = qHTS assay to test for compound auto fluorescence at 535 nm (green) in HepG2 cell free culture (AID 720686)
[8] = qHTS assay to test for compound auto fluorescence at 460 nm (blue) in HepG2 cells (AID 720687)
How it was run: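 Cells (2,000/well in MEM with 10% FBS) attached overnight at 37 C, then were exposed to compound or DMSO for 1 hr at 37 C, 5% CO2. Fluorescence read at Ex/Em 405/460 nm, expressed as triamterene-equivalent signal.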

[9] = target: Glucocorticoid receptor (Homo sapiens) (UniProt P04150); experiment: qHTS assay to identify small molecule agonists of the glucocorticoid receptor (GR) signaling pathway (AID 720691; active = well fitted activation curve with a large enough effect in the signal ratio in the repeat runs, not every such curve was filed as active; the % refers to the signal ratio)
Glucocorticoid receptor (Homo sapiens), sequence (P04150 whole entry, looked up): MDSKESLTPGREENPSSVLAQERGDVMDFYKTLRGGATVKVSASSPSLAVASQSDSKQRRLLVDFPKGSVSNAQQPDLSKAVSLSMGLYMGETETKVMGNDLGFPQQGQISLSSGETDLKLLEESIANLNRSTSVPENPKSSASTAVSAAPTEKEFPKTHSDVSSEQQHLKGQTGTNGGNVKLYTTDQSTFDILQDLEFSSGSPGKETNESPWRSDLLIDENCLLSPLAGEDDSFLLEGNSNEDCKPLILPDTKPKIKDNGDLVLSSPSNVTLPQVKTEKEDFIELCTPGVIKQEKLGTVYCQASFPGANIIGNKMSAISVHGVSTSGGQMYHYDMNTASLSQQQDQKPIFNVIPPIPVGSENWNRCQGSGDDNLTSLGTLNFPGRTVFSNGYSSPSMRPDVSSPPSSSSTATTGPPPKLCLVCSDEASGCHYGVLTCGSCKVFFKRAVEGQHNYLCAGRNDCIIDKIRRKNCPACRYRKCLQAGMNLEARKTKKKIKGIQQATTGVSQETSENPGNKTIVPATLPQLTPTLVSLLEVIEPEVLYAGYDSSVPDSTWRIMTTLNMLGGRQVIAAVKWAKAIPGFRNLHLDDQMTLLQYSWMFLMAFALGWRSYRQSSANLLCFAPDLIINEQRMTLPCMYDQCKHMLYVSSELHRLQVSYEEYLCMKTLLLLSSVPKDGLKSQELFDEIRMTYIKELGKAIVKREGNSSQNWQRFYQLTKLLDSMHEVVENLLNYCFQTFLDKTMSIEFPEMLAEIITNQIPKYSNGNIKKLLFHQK
How it was run: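 Agonist mode in a HeLa line carrying a GRE-controlled beta-lactamase reporter. Compounds act for 18 h at 37 C before a 2 h room-temperature FRET substrate step and fluorescence reading.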

[10] = target: Glucocorticoid receptor (Homo sapiens) (UniProt P04150); experiment: qHTS assay to identify small molecule antagonists of the glucocorticoid receptor (GR) signaling pathway (AID 720692; active = well fitted inhibition curve with a large enough effect in the signal ratio in the repeat runs, not every such curve was filed as active; the % refers to the signal ratio)
How it was run: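 Cells plated, rested 4 h at 37 C/5% CO2; compounds in DMSO pin-transferred; dexamethasone added to 5 nM final; 18 h at 37 C; B/G FRET substrate added, 2 h room temperature; fluorescence measured.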

[11] = qHTS assay to identify small molecule antagonists of the glucocorticoid receptor (GR) signaling pathway - cell viability counter screen (AID 720693); note: nearly all actives have a fitted effect of over 55% in size
[12] = qHTS assay for identifying genotoxic compounds that show differential cytotoxicity against isogenic chicken DT40 cell lines with known DNA damage response pathways - wild type cell line (AID 743012); note: nearly all actives have a fitted effect of over 60% in size; note: potency is the fitted concentration of half-maximal effect
How it was run: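 Cells (DT40 wild type, 300/well) are treated with DMSO-dissolved compounds after a ~0.5 h pre-incubation and kept 40 h at 37 C/5% CO2. Viability is then measured by CellTiter-Glo luminescence following 30 min at room temperature.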

[13] = qHTS assay for identifying genotoxic compounds that show differential cytotoxicity against isogenic chicken DT40 cell lines with known DNA damage response pathways - Rev3 mutant cell line (AID 743014); note: nearly all actives have a fitted effect of over 55% in size
[14] = qHTS assay for identifying genotoxic compounds that show differential cytotoxicity against isogenic chicken DT40 cell lines with known DNA damage response pathways - Rad54/Ku70 mutant cell line (AID 743015); note: nearly all actives have a fitted effect of over 60% in size
[15] = qHTS assay to identify small molecule antagonists of the androgen receptor (AR) signaling pathway - cell viability counter screen (AID 743033; note: nearly all actives have a fitted effect of over 45% in size)
[16] = qHTS assay to identify small molecule antagonists of the androgen receptor (AR) signaling pathway using the MDA cell line - cell viability counter screen (AID 743041; note: nearly all actives have a fitted effect of over 45% in size)
How it was run: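 MDA-kb2 AR-luc human breast carcinoma cells (MMTV-luciferase, AR/GR responsive) were treated with compounds plus R1881 agonist for 16 h at 37 °C. Viability was read as CellTiter-Fluor fluorescence in the same wells as the reporter assay.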

[17] = target: Androgen receptor (Homo sapiens) (UniProt P10275); experiment: qHTS assay to identify small molecule antagonists of the androgen receptor (AR) signaling pathway (AID 743035; active = well fitted inhibition curve with a large enough effect in the signal ratio in the repeat runs, not every such curve was filed as active; the % refers to the signal ratio)
Androgen receptor (Homo sapiens), sequence (P10275 whole entry, looked up): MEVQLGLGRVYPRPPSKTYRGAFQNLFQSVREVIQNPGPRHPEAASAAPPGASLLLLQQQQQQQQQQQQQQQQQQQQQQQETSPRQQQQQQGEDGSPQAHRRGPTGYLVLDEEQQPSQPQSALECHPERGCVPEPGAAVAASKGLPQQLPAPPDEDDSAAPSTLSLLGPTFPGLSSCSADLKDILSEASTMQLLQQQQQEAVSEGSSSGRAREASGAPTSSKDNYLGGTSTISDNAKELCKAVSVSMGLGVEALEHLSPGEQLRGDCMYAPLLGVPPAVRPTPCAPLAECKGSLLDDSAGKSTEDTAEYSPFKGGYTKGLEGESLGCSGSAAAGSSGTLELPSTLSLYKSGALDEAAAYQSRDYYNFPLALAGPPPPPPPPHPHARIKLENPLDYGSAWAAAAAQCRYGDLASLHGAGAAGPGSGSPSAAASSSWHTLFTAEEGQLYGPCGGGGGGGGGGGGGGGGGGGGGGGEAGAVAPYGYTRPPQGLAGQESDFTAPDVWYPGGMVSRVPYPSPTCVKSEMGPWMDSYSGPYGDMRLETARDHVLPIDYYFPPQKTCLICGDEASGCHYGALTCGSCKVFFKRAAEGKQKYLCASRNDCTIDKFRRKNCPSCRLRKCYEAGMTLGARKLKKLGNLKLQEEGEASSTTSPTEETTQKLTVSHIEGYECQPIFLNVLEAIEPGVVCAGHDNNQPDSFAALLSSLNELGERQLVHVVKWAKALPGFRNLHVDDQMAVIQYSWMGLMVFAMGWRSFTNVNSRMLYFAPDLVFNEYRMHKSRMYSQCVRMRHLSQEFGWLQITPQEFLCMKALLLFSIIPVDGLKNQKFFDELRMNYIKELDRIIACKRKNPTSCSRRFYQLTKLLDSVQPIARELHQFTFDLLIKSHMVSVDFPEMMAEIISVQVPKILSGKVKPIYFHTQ
How it was run: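 Antagonism is scored as loss of R1881-driven beta-lactamase reporter expression in HEK293 cells carrying the reporter under a UAS element, after 16 h co-treatment at 37C and a 2 h room-temperature FRET substrate read.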

[18] = target: Androgen receptor (Homo sapiens) (UniProt P10275); experiment: qHTS assay to identify small molecule agonists of the androgen receptor (AR) signaling pathway (AID 743036; active = well fitted activation curve with a large enough effect in the signal ratio in the repeat runs, with a control signal flat, not every such curve was filed as active; the % refers to the signal ratio)
How it was run: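 Reporter line: GeneBLAzer AR-UAS-bla-GripTite (HEK293). Steps: plate cells, 4 h rest, add compounds, 16 h at 37C, add LiveBLAzer B/G substrate, 2 h at RT, read fluorescence.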

[19] = target: Androgen receptor (Homo sapiens) (UniProt P10275); experiment: qHTS assay to identify small molecule agonists of the androgen receptor (AR) signaling pathway using the MDA cell line (AID 743040; note: nearly all actives have a fitted effect of over 20% in size)
How it was run: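 MDA-kb2 breast carcinoma cells stably carrying an MMTV-driven luciferase reporter (AR- and GR-responsive) were seeded and held 5 h at 37C, 0% CO2, then exposed to compounds in DMSO for 16 h. Luminescence was read 30 min after ONE-Glo addition.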

[20] = target: Androgen receptor (Homo sapiens) (UniProt P10275); experiment: qHTS assay to identify small molecule antagonists of the androgen receptor (AR) signaling pathway using the MDA cell line (AID 743042; note: nearly all actives have a fitted effect of over 55% in size)
How it was run: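 MDA-kb2 cells (human breast carcinoma, stably carrying an MMTV-luciferase reporter responsive to AR and GR) were plated at 3,000 cells/well and preincubated 5 hr at 37C, then given compound plus R1881 agonist for 16 h. ONE-Glo luminescence was read.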

Measured: Potency

CC(=O)OCC(=O)Nc1cc(C#N)cc(NC(=O)COC(C)=O)c1Cl
not listed: [17] | [18] | [19] | [20]
inactive: all other assays above

CC1(C)Oc2ccc(C#N)cc2[C@@H](N2CCCC2=O)[C@@H]1O
not listed: [17] | [18] | [19] | [20]
inactive: all other assays above

CC(C)NCC(O)c1ccc2ccccc2c1 (stereo not drawn)
active: [12] 15 µM
not listed: [13] | [14] | [17] | [18] | [19] | [20]
inactive: all other assays above

C=CCCCCCCCC
not listed: [17] | [18] | [19] | [20]
inactive: all other assays above

CCCC(=O)OC/C=C(\C)CCC=C(C)C
not listed: [17] | [18] | [19] | [20]
inactive: all other assays above

C/C(CC(C)C)=N\O
not listed: [17] | [18] | [19] | [20]
inactive: all other assays above

Cc1ccc(N)cc1S(=O)(=O)O
not listed: [14] | [17] | [18] | [19] | [20]
inactive: all other assays above

CCOCCOCC
not listed: [17] | [18] | [19] | [20]
inactive: all other assays above

CC1=NN(c2ccc(S(=O)(=O)O)cc2)C(=O)C1
not listed: [13] | [17] | [18] | [19] | [20]
inactive: all other assays above

CCCCOCCOC(=O)COc1ccc(Cl)cc1Cl
not listed: [13] | [14] | [17] | [18] | [19] | [20]
inactive: all other assays above

CCC(C)OC(C)CC (stereo not drawn)
not listed: [13]
inactive: all other assays above

Cc1ccc(C(C)NC(=O)[C@@H](NC(=O)OC(C)C)C(C)C)cc1 (stereo partly drawn)
not listed: [17] | [18] | [19] | [20]
inactive: all other assays above

CC(=O)O[C@@H]1CC2CCC1(C)C2(C)C (stereo partly drawn)
not listed: [14]
inactive: all other assays above

CCC(=O)CC
not listed: [14] | [17] | [18] | [19] | [20]
inactive: all other assays above

Cc1cccc(Cl)c1
not listed: [13] | [17] | [18] | [19] | [20]
inactive: all other assays above

CN(C)CCOC(=O)C(c1ccccc1)C1(O)CCCC1 (stereo not drawn)
not listed: [17] | [18] | [19] | [20]
inactive: all other assays above

COc1ccc(CCO)cc1
not listed: [17]
inactive: all other assays above
